Our source for the growth values is PubChem BioAssay (NCI).

Each structure is given as a SMILES string. This is part of a sample that, as a whole, favours compounds with a hit. Of some 83,000 tested, about 20% had one in any assay.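 Activity criterion: percent growth below 10, measured after cells in 96-well plates were exposed to a single compound concentration for 48 hours.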 The source made the active and inactive calls.

For the test, the system named is CCRF-CEM leukemia. Nature of the test: NCI-60 one-dose screen, 48 h (100 = growth as untreated, 0 = no growth, -100 = all killed). The settings on record: 10 µM unless noted.
In the case of `Cc1ccc2c(NCCCN(C)C)c3c(C)nn(C)c3nc2c1`, the growth was 31.7% (inactive). The value for `CCc1ccccc1NC(=O)c1sc2nc3c(cc2c1N)C(=O)CCC3` was 13.6% (inactive); that for `C#Cc1nc(Nc2cc(C)[nH]n2)c2ccccc2n1` was 2.05% (active); that for `CC(=O)Oc1cc2cnc3c4cc(OC(C)=O)c(OC(C)=O)cc4ccc3c2cc1OC(C)=O` was -6.55% (active).

In the case of `Cc1cc(Nc2nc(-c3cccnc3)nc3ccccc23)n[nH]1`, the growth was 57.3% (inactive). The value for `CNC(=S)N/N=C/CSC/C=N/NC(=S)NC` was 20.4% (inactive); that for `COc1ccc(CN(c2ccc(C)cc2)C2OC(=O)c3ccccc32)cc1OC` (configuration not stated) was 91.3% (inactive). Turning to `COc1cccc(-n2cc(-c3nc(Nc4cc(C)[nH]n4)c4ccccc4n3)nn2)c1`, the growth is 32.6% (inactive). The value for `COc1cc(OC)c(/C=C/c2cc[n+](C)c3ccccc23)c(OC)c1` was 7.13% (active). The value for `Cc1nn(-c2nc3ccccc3[nH]2)c2c1C(c1ccc3c(c1)OCO3)CC(=O)N2` (configuration not stated) was 12.1% (inactive). The value for `CC1(C)OCC2OC3(C(=O)O)OC(C)(C)OC3C2O1` (configuration not stated) was 108% (inactive); that for `NCc1cn2cc(Cl)sc2n1` was 103% (inactive); that for `COc1ccc(/C=N\NC(=O)c2ccncc2)cc1O` was 99.3% (inactive). Regarding `Nc1cc2nc3ccccc3sc-2cc1=O`, the growth was 18.4% (inactive).

Turning to `N#CC1=C(N)Oc2c(ccc3ccccc23)C1c1cccs1` (configuration not stated), the growth was 5.17% (active). The value for `CCOC(=O)c1ccc2c(c1)nc(/C=C/c1ccc(Cl)cc1)n2-c1cc(C(C)(C)C)[nH]n1` was 13.5% (inactive); that for `CCOC(=O)c1nc(Nc2cc(C)[nH]n2)c2ccccc2n1` was 96.9% (inactive).
